Source: PubChem BioAssay (National Center for Advancing Translational Sciences (NCATS))
ClpP mod: qHTS Assay for Activators of ClpP | ATP-dependent Clp protease proteolytic subunit (Bacillus subtilis (strain 168)), P80244 | Potency, µM (top dose mostly 57.5 µM) | 340,000 tested, 1.9% active | purified B. subtilis ClpP, FRET peptide cleavage, 20 min; active means well fitted falling curve with a large enough effect; inconclusive means small, poorly fitted or top-dose-only effect; inactive means no such curve, though single readings can be large or run the other way; further: the source files actives as falling curves though it sought activators and does not explain the sign; nearly all actives have a fitted effect of over 65% in size
Target sequence (P80244 whole entry, looked up): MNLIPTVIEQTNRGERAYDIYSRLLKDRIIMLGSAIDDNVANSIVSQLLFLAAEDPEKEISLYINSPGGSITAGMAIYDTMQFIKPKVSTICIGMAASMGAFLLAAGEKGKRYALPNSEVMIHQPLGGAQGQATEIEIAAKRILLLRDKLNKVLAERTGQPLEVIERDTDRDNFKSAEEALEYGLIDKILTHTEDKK
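FRET quenching reversal measured ClpP activation: 10 microg/mL B. subtilis ClpP at pH 8 with the FRET-FV decapeptide, read at 430 nm after 320 nm excitation. The 20-min minus 0-min signal was scaled between DMSO/no-enzyme wells and ADEP (5.8 microM final).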
PKM2 act: qHTS Assay for Activators of Human Muscle isoform 2 Pyruvate Kinase. Pyruvate kinase PKM (Homo sapiens), P14618. purified PKM2, Kinase-Glo ATP luminescence, activation; response scale: 0% is enzyme alone, no compound. Potency, µM (series often up to 57.5 µM), actives largely listed as activators. 260,000 tested, 0.34% active. AID 1631, 2009; further: nearly all actives have a fitted effect of over 55% in size
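ATP formation by purified human PK-M2, quantified via coupled luciferase luminescence after 1 h at room temperature with 0.1 mM ADP and 0.5 mM PEP final.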
Integrin act MD: qHTS for Activators of Integrin-Mediated Alleviation for Muscular Dystrophy; Potency, µM (doses to about 38.3 µM), hits mostly activators; 350,000 tested, 0.064% active; AID 624291, 2012; alpha7betagal myoblasts, beta-gal FDG fluorescence, 48 h; further: nearly all actives have a fitted effect of over 60% in size
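Alpha7betagal+/- myoblasts (passage 13) were plated 16-24 hr, then exposed to compounds (1:260 dilution of DMSO stock) for 48 hours at 37C. After MPER lysis, β-galactosidase reporter activity was read as FDG fluorescence (ex 480/em 540) after 30 minutes.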
Pin1 inhibitor: qHTS Assay to Find Inhibitors of Pin1; 390,000 tested, 0.009% active; Potency, µM (top dose mostly 115 µM), usual class: inhibitors; Pin1 FP peptide displacement, HiFluor488, 10 min; active means well fitted inhibition curve with a large enough effect in the polarisation, with a control signal flat, not every such curve was filed as active; inconclusive means small, poorly fitted or top-dose-only effect, or effect the other way, or a change in a side signal; inactive means no such curve, though single readings can be large or run the other way; the % refers to the polarisation
Target sequence (Q13526 whole entry, looked up): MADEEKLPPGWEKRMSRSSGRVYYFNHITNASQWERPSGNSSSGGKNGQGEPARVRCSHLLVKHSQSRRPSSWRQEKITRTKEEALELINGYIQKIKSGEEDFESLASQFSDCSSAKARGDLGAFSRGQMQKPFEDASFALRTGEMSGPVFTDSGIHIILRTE
IL-2 act: qHTS of IL-2 Activators; IL-2 activation reporter assay, cell-based qHTS; stimulated with anti-CD3/CD4/CD28 beads; in transgenic mouse T cells; activation, % (series mostly up to about 46 µM); 360,000 tested, 0.065% active; in the data active means activation above about 50%; inconclusive means mostly about 30% to 49%
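Quantitative HTS in unstimulated transgenic mouse T cells, with memory T cells as non-tolerant control and PMA/ionomycin as tolerance-bypass control. Compound pretreatment lasted 60 minutes before 18 h bead stimulation; EGFP/DsRed fluorescence read.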
USP2a inh: qHTS Assay for Inhibitors of Ubiquitin-specific Protease USP2a Using CHOP2 as the Reporter | Ubiquitin carboxyl-terminal hydrolase 2 (Homo sapiens), O75604 | USP2 core, Ub-CHOP2 coupled fluorogenic reporter, 485/531 | Potency, µM (doses to about 38.3 µM), hits mostly inhibitors | 330,000 tested, 0.01% active
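USP2 core (10nM final) preincubated 30min RT with compound in 20mM Tris-HCl pH 8.0, 2mM CaCl2, 2mM beta-mercaptoethanol, 0.05% CHAPS; 25nM Ub-CHOP2 plus 25nM reporter substrate added, fluorescence (Ex485/Em531) read after 60min.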
Numbers stand for hits; i = inactive; ? = inconclusive; nt = no result shown; [ ] = another dose, or the depositor's remark. The list is not random: actives were taken first. Their share in the collection is about 1.9%. Unless noted, the call rests on the fitted dose curve; in most records, active means well fitted curve in the direction sought with a large enough effect; inconclusive means small, poorly fitted or top-dose-only effect, or another doubt; inactive means no such curve, though single readings can be large; an effect the other way counts as inactive or inconclusive.

SMILES	ClpP mod	PKM2 act	Integrin act MD	Pin1 inhibitor	IL-2 act	USP2a inh
CCOc1ccc(CCNC(=O)Cn2c(-c3cccs3)cc3ccccc32)cc1	?	nt	nt	i	nt	nt
CCC(=O)Nc1nonc1-c1nc2ccccc2n1Cc1ccccc1	?	i	i	i	i	i
Cc1cc(C)c(OCC(=O)Nc2ccc(NC(=O)c3ccco3)cc2)c([N+](=O)[O-])c1	31.6µM	i	i	i	i	i
O=C(CCN1CCN(c2ccccc2F)CC1)Nc1ccccc1F	16µM	i	i	i	i	i
CC1=C(C(=O)Nc2ccc(Cl)cc2)C(c2ccccc2)n2ncc(C(=O)Nc3ccccc3)c2N1 (stereo unspecified)	i	nt	nt	i	nt	nt
Cc1cc(=O)oc2cc(OC(C)C(=O)N3CCOCC3)ccc12 (stereo unspecified)	14.1µM	i	i[7.66 µM]	i	i	i
CCOC(=O)c1ccc2[nH]c(C)cc(=O)c2c1	3.5µM	i	i	i	i	i
CC(=O)c1cccc(NC(=O)C(OC(=O)/C=C/c2ccc3c(c2)OCO3)c2ccccc2)c1 (stereo unspecified)	28µM	i	i	i	i	i
COc1cc2nc(NC3CCN(Cc4ccccc4)CC3)nc(N3CCCN(C)CC3)c2cc1OC	i	nt	nt	nt	nt	nt
Cc1[nH]c2ccccc2c1/C=N/n1cnnc1	i	i	i	i	i	i
CN(Cc1ccccc1)C(=O)c1cc2c(s1)-c1ccc(Cl)cc1SC2	25.1µM	nt	nt	i	nt	nt
COc1ccc(CNC(=O)c2cc3cccc4c3n2CC(C)S4)cc1OC (stereo unspecified)	32µM	nt	nt	i	nt	nt
COc1ccc(CNC(=O)c2ccc(Cn3c(=O)c4cccn4c4cccnc43)cc2)c(OC)c1	?	nt	nt	i	nt	nt
O=C(NCCc1nc2ccccc2n1CCOc1ccccc1)C1CCCCC1	i	nt	nt	i	nt	nt
CCCCS(=O)(=O)N1C2=NC(C(=O)OC)=C(C(=O)OC)[C@@H]3Nc4ccccc4[C@]23C[C@H]1C(=O)OC	nt	i[11.5 µM]	nt	nt	nt	nt
COc1nc(-c2ccc(C)cc2)ccc1-c1noc(-c2ccco2)n1	28.2µM	i	i	?	i	i
Nc1[nH]c(=O)nc2nnsc12	i	nt	nt	nt	nt	nt
CCOc1ccc(-c2oc3ccccc3c(=O)c2O)cc1OCC	31.6µM	nt	nt	i	nt	nt
Clc1cccc(-c2nnc3sc(-c4ccc5c(c4)OCO5)nn23)c1	nt	i	nt	nt	nt	i
NC(=O)c1ccccc1NS(=O)(=O)c1ccccc1	28µM	i	i	i	i	i
COc1cc(C2Nc3ccccc3C(=O)N2Cc2ccccc2)ccc1OCc1ccc(NC(C)=O)cc1 (stereo unspecified)	nt	nt	nt	i	nt	nt
O=c1oc2ccccc2cc1-c1nc2c(s1)CCCC2	35µM	i	i	i	i	i
Nc1nc(N)c2c(OCC3CCN(Cc4ccccc4F)CC3)cccc2n1	nt	nt	nt	i	nt	nt
c1ccc2c(c1)[nH]c1c(N3CCCC3)ncnc12	i	i	i	i	i	i
O=S1(=O)CC(O)C(N2CCCCC2)C1 (stereo unspecified)	11.2µM	i	i	i	i	i
SMILES	ClpP mod	PKM2 act	Integrin act MD	Pin1 inhibitor	IL-2 act	USP2a inh
COc1cc2[nH]c(=O)n(Cc3ccc(C(=O)NCCCN4CCN(C)CC4)cc3)c(=O)c2cc1OC	25.1µM	i	i	i	i	i
CCCN1CCC(=O)N(CCC#N)CC1	i	nt	nt	nt	nt	nt
CCOc1ccc(NC(=O)CSc2nnc(C)n2C2CC2)cc1S(=O)(=O)N1CCCC1	25.1µM	nt	i	i	i	i
COCCn1nnnc1C(c1cc2c(C)cc(C)cc2[nH]c1=O)N1CCCCCC1 (stereo unspecified)	i	i	i	i	i	i
Cc1cc(C)cc(Nc2cc(C(=O)NCc3ccccc3)c3ccccc3n2)c1	i	nt	nt	?	nt	nt
CN(C(=O)COC(=O)c1ccccc1NCCO)C1CCS(=O)(=O)C1 (stereo unspecified)	20µM	nt	i	i	i	i
Cc1cc(C)c(OCC(=O)Nc2cccc(NC(=O)c3ccco3)c2)c(Br)c1	i	i	i	i	i	i
CCOCCCNC(=O)c1c(NC(=O)c2nc(SCC)ncc2Cl)sc2c1CCCC2	i	nt	nt	nt	nt	nt
